The text below walks through data of PubChem BioAssay AID504834 (National Center for Advancing Translational Sciences (NCATS), 2011).

About 22,000 (6.9%) of roughly 320,000 compounds were called active. About 27% were inconclusive and are not listed. This is one part of a sample in which actives are shown more often than they occur. Unmarked numbers belong to inactive results. The call rests on the fitted dose curve; in most records, active means well fitted inhibition curve with a large enough effect; inconclusive means small, poorly fitted or top-dose-only effect, or another doubt; inactive means no such curve, though single readings can be large or run the other way.
On the % scale 0 is the no-effect control and ±100 the full control effect; potency means the concentration at half of the fitted maximal effect.

The assay is described as follows: Primary qHTS for delayed death inhibitors of the malarial parasite plastid, 96 hour incubation. To be noted: P. falciparum luciferase reporter growth; series mostly up to 28.7 µM; activity change, negative = inhibition: at the top concentration. The text has this:
The goal of this screen is to discover new antimalarial compounds that act by inhibiting the development of the apicoplast in the malarial parasite Plasmodium falciparum. The biochemical processes that make this organelle essential for erythrocytic stage parasites are not well understood. However, antibiotics such as azithromycin and tetracycline, which target the apicoplast translational machinery, have a potent antimalarial effect.
We have developed a cell-based assay that measures parasite growth based on the expression of an integrated copy of a firefly luciferase reporter. To detect small molecules that cause this "delayed death" phenotype, erythrocytes infected with the luciferase-expressing parasites were incubated with compounds for either one or two generations, corresponding to 48 and 96 hours, respectively. Compounds that inhibit parasite growth in the second generation, but not the first, should be enriched in antimalarials that target the apicoplast. Growth inhibition is detected by a decrease in luciferase activity.
Assay Provider: David Fidock and Eric Ekland, Columbia University
Keywords: NIH Roadmap, MLPCN, MLI, MLSMR, qHTS, NCGC, qHTS, malaria, luciferase, viability
Four microliters of infected erythrocytes (2% hematocrit, 0.05% parasitemia final concentration) in culture medium were dispensed and the plates incubated for 96 hours at 37 C in 5% CO2. Two microliters of luciferase detection reagent was added and luminescence was detected by a ViewLux (PerkinElmer) reader.
In general terms: qHTS replaces the single test concentration by a dilution series.
With `CN1CCN(c2ccccc2NC(=O)COc2ccc(C3CCCCC3)cc2)CC1`, the “activity change, negative = inhibition” value was 32.9%.

As to `O=C1c2ccccc2C(=O)N1c1cccc2ccccc12`, the “activity change, negative = inhibition” value was 10.7%. Still for that read-out and setting: under `CCCCN(C(=O)c1nn(C)c(=O)c2ccccc12)c1c(N)n(CCC)c(=O)[nH]c1=O` stands 14.7%. On the same count and under the same terms, under `O=C(N=C1SC2CS(=O)(=O)CC2N1c1cc(Cl)ccc1Cl)C1CC1` (stereo unspecified) stands 27.7%. Consider `CCCN(C(=O)c1nc2nccc(C)n2n1)c1c(N)n(Cc2ccccc2)c(=O)[nH]c1=O`, for which the “activity change, negative = inhibition” value was -13.1%.

In the case of `Cc1nn(C)c(Cl)c1CN1CCC(n2nccc2NC(=O)C2CCCC2)CC1`, the “activity change, negative = inhibition” value is 30.4%. `CC[C@H]1CN2CCc3cc(OC)c(OC)cc3[C@@H]2C[C@@H]1C[C@H]1NCCc2cc(OC)c(OC)cc21`: the Potency was 0.0738 µM (active). For `CCOc1ccc(C(=O)Nc2cc(Cl)ccc2-n2cncn2)cc1OC`, the “activity change, negative = inhibition” value was -2.8%. `CC(CC(=O)Nc1ccc(F)cc1F)S(=O)(=O)c1ccc2c(c1)NC(=O)CO2` (stereo unspecified): the Potency was 6.57 µM (active). Take `CCOC(=O)c1sc2nc(C)nc(SCC(N)=O)c2c1C`: the “activity change, negative = inhibition” value was -7.55%. On to `CCOC(=O)C1CCN(c2ncnc3c2oc2ccc(Br)cc23)CC1`, for which the Potency is 13.1 µM (active). Consider `CCc1nn(CC(=O)N2CCN(c3cc(C)ccc3C)CC2)c(=O)c2cc3occc3n12`, for which the “activity change, negative = inhibition” value was -0.478%.

Consider `NC(=O)Cc1ccc2c(c1)[nH]c1ccccc12`, for which the “activity change, negative = inhibition” value is -7.47%. With `COc1cccc(CNC(=O)c2cccnc2Sc2ccc(Cl)cc2)c1`, the “activity change, negative = inhibition” value was -1.02%. As for `Cc1c(C(C)(C)O)[nH]c2ccc(C#N)cc12`, the “activity change, negative = inhibition” value is 108%. As for `Cn1cncc1COC(=O)c1ccc(Cl)cc1`, the “activity change, negative = inhibition” value was 14%. For `Cc1nn(CC(=O)NC2CCCCC2)c(=O)c2cccn12`, the “activity change, negative = inhibition” value was -14.8%.

Regarding `COc1ccc(C)cc1Nc1nc(-c2c(C)[nH]c3ccccc23)cs1`, the “activity change, negative = inhibition” value is 0%. The same measure, in the same setting: under `COc1ccc(NC(=O)C2CCCN(S(=O)(=O)c3cccc4cccnc34)C2)cc1` (stereo unspecified) stands 63.6%; under `Cn1c(SCC(=O)c2ccccc2)ncc(C(=O)Nc2ccc(F)cc2)c1=O`, 98.4%. Regarding `Cc1ccccc1N1CCN(C2CCCN(C(=O)c3ocnc3C)C2)CC1` (stereo unspecified), the “activity change, negative = inhibition” value is 80.8%. Turning to `O=C(CN(c1cccc(Cl)c1)S(=O)(=O)c1ccccc1)NN=C1CCCC1`, the “activity change, negative = inhibition” value is -104%. Turning to `CN(C)N(C)C(=O)C(O)(c1ccccc1)c1ccccc1`, the “activity change, negative = inhibition” value was -3.89%.

For the molecule `Cc1cccc(NC(=O)CCN2CC(C)CC(C)C2)c1` (stereo unspecified), the “activity change, negative = inhibition” value is 30.9%.

Turning to `Cc1nc2nc(SCC(=O)NCc3ccco3)nn2c(C)c1Cc1ccccc1`, the Potency is 10.4 µM (active). As to `Cc1ccc(/C=C2\SC(=S)N(CCC(=O)Nc3ccc(O)cc3)C2=O)cc1`, the “activity change, negative = inhibition” value is 46.5%. Still for that read-out and setting: the same measure for `Cc1cc(N=Nc2ccc3ccccc3c2)ccc1O`: 85.3%; for `CC(C)Oc1ccc(CN2CCC(n3nccc3NC(=O)c3cccnc3)CC2)cc1`: -17.2%. For the molecule `CCCCOc1ccc(NC(=O)[C@@H]2CCCN2C(=O)C2CCN(S(=O)(=O)c3ccc(C)cc3)CC2)cc1`, the Potency is 11.7 µM (active). Consider `Clc1ccc(CN2CCCCCC2)cc1Cl`, for which the Potency is 11.7 µM (active). With `Cc1ccc(OCCC(=O)OCC(=O)N2c3ccccc3NC(=O)C2(C)C)cc1`, the “activity change, negative = inhibition” value was -1.08%.

For `Cn1c(N)c(C(=O)COC(=O)COc2ccc(Cl)cc2)c(=O)n(C)c1=O`, the “activity change, negative = inhibition” value was 9.16%.

Take `Cc1ccc(S(=O)(=O)N2CCN(C(=O)c3cccs3)CC2)cc1`: the “activity change, negative = inhibition” value is 22.6%. On the same count and under the same terms, the same measure for `COc1ccc2cc(C(=O)NCC3CCCO3)[nH]c2c1` (stereo unspecified): 102%. Turning to `c1ccc(CSCCc2ccncc2)cc1`, the “activity change, negative = inhibition” value was 40.8%. For the molecule `O=S(=O)(c1ccc(Br)cc1)n1ccc2ccccc21`, the Potency was 2.62 µM (active).

Regarding `O=C(CS(=O)(=O)Cc1ccccc1)NCC1CCCO1` (stereo unspecified), the Potency was 2.94 µM (active). For `Brc1ccccc1C1N=C(c2ccccc2)NO1` (stereo unspecified), the “activity change, negative = inhibition” value is 189%. As to `CN(CC(=O)NCC(c1ccccc1)N1CCCC1)S(=O)(=O)c1ccc(Cl)cc1` (stereo unspecified), the Potency was 8.28 µM (active). For `Cc1nonc1C1CCCN1C(=O)c1cc(COc2cccc(C(F)(F)F)c2)on1` (stereo unspecified), the “activity change, negative = inhibition” value is 14.5%.

For `O=C(c1ccccc1F)N1CCN(S(=O)(=O)c2ccc(Br)cc2)CC1`, the “activity change, negative = inhibition” value is -20%. On the same count and under the same terms, under `O=C(c1ccc2c(c1)OCO2)N1CCOCC1` stands -7.41%; under `O=C(COc1ccc(F)cc1)N(CC1=CCS(=O)(=O)C1)c1ccccc1`, 8.32%; under `COc1ccccc1/C=C/C(=O)NC(=S)N1CCOCC1`, 1.93%. On to `COc1ccc(C(C)NC(=S)NC2CCCCC2)cc1OC` (stereo unspecified), for which the Potency was 10.4 µM (active).

As for `CCOCc1nnc(NC(=O)CCS(=O)(=O)Cc2ccccc2)s1`, the “activity change, negative = inhibition” value is 8.85%.

`CN(C)S(=O)(=O)c1ccc(C(=O)NCCN=C2NS(=O)(=O)c3ccccc32)cc1`: the “activity change, negative = inhibition” value is 34.3%. In the case of `O=C(NCCS(=O)(=O)N1CCN(c2ccccc2F)CC1)c1ccc(Br)o1`, the “activity change, negative = inhibition” value was 11.4%.

Consider `CCOC(=O)C1=NNC2(c3ccc(Cl)cc3)C(=O)N(c3cc(C)cc(C)c3)C(=O)C12` (stereo unspecified), for which the “activity change, negative = inhibition” value is 0%. For `CC(Oc1ccccc1)C(=O)Nc1c2c(nn1-c1ccccc1)CS(=O)C2` (stereo unspecified), the “activity change, negative = inhibition” value was -11.3%. Regarding `NS(=O)(=O)c1ccc(CCNc2nc(C(F)(F)F)nc3ccccc23)cc1`, the “activity change, negative = inhibition” value is 2.6%.
